Results as given in PubChem BioAssay (EPA / NIEHS).
Results filed as inconclusive are left out. Some compounds were tested as several samples or in several runs, with calls that do not always agree. The source made the active and inactive calls. Rule for the calls, unless noted: active = hit-call score of the fitted dose curve at least 0.9, where 1 is the maximum; inconclusive = response in the unintended direction; inactive = score below 0.9.

Assays:
[1] = Tanguay_ZF_120hpf_TRUN_legacy: (Legacy) Oregon State University Tanguay Lab 120 Hour Post-fertilization zebrafish Assay for Truncated Body (AID 2283655)
Summary of the method: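 Single dechorionated zebrafish embryos received test chemical from 6 hpf in 0.64% DMSO, kept at 28C. At 120 hpf, brightfield inspection noted any truncated body.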

[2] = Tanguay_ZF_120hpf_NC_legacy: (Legacy) Oregon State University Tanguay Lab 120 Hour Post-fertilization zebrafish Assay for Notochord and Tail Malformation (AID 2283656)
Summary of the method: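 Binary scoring of notochord distortion by brightfield microscopy; embryos dying were not scored. Wild-type Tropical 5D embryos, chorion removed, exposed singly and statically from 6 to 120 hpf, 28C, sealed, 0.64% DMSO.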

[3] = read-out: ABC Transporter (ABCB1), ABCB1 (gene 5243); assay: CLD_ABCB1_6hr: CellzDirect (CLD) Gene Expression Assay for ABC Transporter (ABCB1) at 6 hours (AID 2283659);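 note: hits raise ABCB1 transcript above the DMSO vehicle baseline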
Summary of the method: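 ABCB1 transcript measured by quantitative nuclease protection assay, chemiluminescent read-out, 6 h after dosing human hepatocyte cultures (0.2% DMSO vehicle, daily redosing). Activity fitted as increase over DMSO baseline; cytotoxicity flagged by phase-contrast morphology.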

[4] = read-out: alkyl and aryl transferase (GSTA2), GSTA2 (gene 2939); assay: CLD_GSTA2_6hr: CellzDirect (CLD) Gene Expression Assay for alkyl and aryl transferase (GSTA2) at 6 hours (AID 2283666)
Summary of the method: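 GSTA2 transcript induction at 6 h, quantified by nuclease protection (qNPA) with chemiluminescent detection, in human liver primary hepatocytes exposed to several compound concentrations with 0.2% DMSO as baseline; phase-contrast morphology annotated apparent cytotoxicity.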

[5] = Tanguay_ZF_120hpf_TR_legacy: (Legacy) Oregon State University Tanguay Lab 120 Hour Post-fertilization zebrafish Assay for Touch Response (AID 2283667)
Summary of the method: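 Readout is presence or absence of touch response in 120 hpf zebrafish larvae, assessed by brightfield observation after continuous static exposure at 28C. Final vehicle was 0.64% (vol/vol) DMSO.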

[6] = read-out: organic anion transporter (SLCO1B1), SLCO1B1 (gene 10599); assay: CLD_SLCO1B1_6hr: CellzDirect (CLD) Gene Expression Assay for organic anion transporter (SLCO1B1) at 6 hours (AID 2283668);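 note: active means mRNA induction above DMSO baseline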
Summary of the method: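 SLCO1B1 mRNA induction measured 6 h after dosing by quantitative nuclease protection with chemiluminescent read-out, in human primary hepatocyte cultures given chemicals at several concentrations (vehicle 0.2% DMSO). Increase over DMSO baseline fitted; morphology-based cytotoxicity annotated yes/no.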

[7] = read-out: sulfotransferase (SULT2A), SULT2A1 (gene 6822); assay: CLD_SULT2A_6hr: CellzDirect (CLD) Gene Expression Assay for sulfotransferase (SULT2A) at 6 hours (AID 2283669);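 note: hits raise transcript level above the DMSO vehicle baseline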
Summary of the method: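 Measured 6 h after dosing, SULT2A1 mRNA in human hepatocyte lysates was quantified by S1 nuclease protection with chemiluminescent detection. Increases fitted against 0.2% DMSO vehicle baseline; phase-contrast cytotoxicity recorded yes/no.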

[8] = CLD_ACTIN_24hr: CellzDirect (CLD) Gene Expression Assay for Baseline Control (Actin) at 24 hours (AID 2283670)
Summary of the method: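 This 24 h qNPA (S1 nuclease protection, chemiluminescence) actin transcript readout in cultured human liver primary cells serves as baseline control. Signal is fitted upward relative to 0.2% DMSO; chemicals tested at multiple concentrations across two donor preparations.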

[9] = read-out: glucuronosyltransferase (UGT1A1), UGT1A1 (gene 54658); assay: CLD_UGT1A1_6hr: CellzDirect (CLD) Gene Expression Assay for glucuronosyltransferase (UGT1A1) at 6 hours (AID 2283672)
Summary of the method: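 UGT1A1 mRNA induction, read by quantitative nuclease protection assay, 6 h after dosing primary human hepatocytes (two donors, 0.2% DMSO vehicle). Gain of signal fitted relative to vehicle.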

[10] = CLD_ACTIN_6hr: CellzDirect (CLD) Gene Expression Assay for Baseline Control (Actin) at 6 hours (AID 2283676);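 note: active means increased actin mRNA relative to DMSO vehicle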
Summary of the method: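 Baseline actin transcript level measured by qNPA (S1 nuclease protection, chemiluminescence) in human hepatocyte cultures 6 h after chemical exposure; 0.2% DMSO vehicle as reference, cytotoxicity noted from morphology.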

[11] = read-out: Cytochrome P450 2B6 (Homo sapiens) (UniProt P20813); assay: CLD_CYP2B6_6hr: CellzDirect (CLD) Gene Expression Assay for xenobiotic metabolism (CYP2B6) at 6 hours (AID 2283677);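 note: actives raise CYP2B6 transcript above DMSO baseline so AC50 marks an inducer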
Summary of the method: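 CYP2B6 transcript levels, read by chemiluminescent qNPA, were fitted for increase versus DMSO baseline; cultured human liver hepatocytes from two donor preparations were harvested 6 h after exposure to test chemicals at multiple concentrations.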

[12] = read-out: Cytochrome P450 2C19 (Homo sapiens) (UniProt P33261); assay: CLD_CYP2C19_6hr: CellzDirect (CLD) Gene Expression Assay for xenobiotic metabolism (CYP2C19) at 6 hours (AID 2283678)
Summary of the method: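 CYP2C19 transcript induction was quantified by quantitative nuclease protection assay with chemiluminescent read-out, 6 h after dosing. Cells were primary human hepatocytes from two donor preparations, given fresh dosing solutions daily in 0.2% DMSO vehicle. Activity was relative to DMSO.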

[13] = CCTE_Padilla_ZF_144hpf_TERATOSCORE: (Legacy) CCTE's 144 Hour Post-fertilization zebrafish Assay Teratoscore, Padilla Lab (AID 2283679; active = hit-call score of the fitted dose curve at least 0.9, where 1 is the maximum; inactive = score below 0.9;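 for AC50: zebrafish embryos with chorions exposed by immersion from 6-8 hpf to 5 dpf with daily renewal; teratogenicity score from eye scoring of death hatching and malformations at 144 hpf; higher score means more developmental defects relative to DMSO baseline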)
Summary of the method: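 Larvae scored by eye at 144 hpf for death, hatching and malformations after a day in clean Hanks'. Before that, daily-renewed exposure at 80 uM (0.4% DMSO, 26C) from roughly 6-8 hpf through 5 dpf, 4 embryos per chemical.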

[14] = read-out: solute carrier (SLC10A1), SLC10A1 (gene 6554); assay: LTEA_HepaRG_SLC10A1: Life Technologies and Expression Analysis (LTEA) Assay for solute carrier (SLC10A1) using HepaRG (AID 2283657; active = hit-call score of the fitted dose curve at least 0.9, where 1 is the maximum; inactive = score below 0.9); conditions: mRNA level, 48 h; actives raise or lower the signal
Summary of the method: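 Cryopreserved HepaRG cells are thawed, plated and cultured 48 h; medium is then switched to serum-free induction medium and chemicals added (8 points, max 100 uM, 0.5% DMSO). After 48 h, RNA is isolated and SLC10A1 quantified by qRT-PCR.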

[15] = read-out: matrix metalloproteinase-1 (MMP1), MMP1 (gene 4312); assay: LTEA_HepaRG_MMP1: Life Technologies and Expression Analysis (LTEA) Assay for matrix metalloproteinase-1 (MMP1) using HepaRG (AID 2283658; active = hit-call score of the fitted dose curve at least 0.9, where 1 is the maximum; inactive = score below 0.9); conditions: mRNA level, 48 h; actives raise or lower the signal
Summary of the method: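 In this screen, human liver HepaRG cultures receive each chemical in duplicate for 48 h (top 100 uM, 0.5% DMSO). MMP1 expression is then quantified by TaqMan qRT-PCR with ACTB/GAPDH/POLR2A normalization.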

[16] = read-out: Cytochrome P450 (CYP24A1_1), CYP24A1 (gene 1591); assay: LTEA_HepaRG_CYP24A1_1: Life Technologies and Expression Analysis (LTEA) Assay for Cytochrome P450 (CYP24A1_1) using HepaRG (AID 2283671; active = hit-call score of the fitted dose curve at least 0.9, where 1 is the maximum; inactive = score below 0.9); conditions: mRNA level, 48 h; actives raise or lower the signal
Summary of the method: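 Cultures of human HepaRG were treated in duplicate for 48 h (0.5% DMSO vehicle, highest dose 100 uM). CYP24A1 mRNA by qRT-PCR, normalized to ACTB, GAPDH, POLR2A.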

[17] = test system: Thyroperoxidase (TPO), gene 54314; assay: CCTE_Simmons_AUR_rTPO: CCTE's Amplex UltraRed Assay for Thyroperoxidase (TPO) Inhibition, Simmons Lab (AID 2283662);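 note: potency for loss of signal meaning inhibition of peroxidase activity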
Summary of the method: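 Endpoint is decreased Amplex UltraRed fluorescence after a 30-min, 37C reaction of rat thyroid microsomes with 300 uM H2O2. Eight test concentrations (5 nM–87.5 uM final) in 0.5% DMSO, three biological replicates each.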

[18] = CCTE_Simmons_CellTiterGLO_HEK293T: Viability Assessment in CCTE's Assays for Thyroperoxidase (TPO) Inhibition, Simmons Lab (AID 2283665);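 for AC50: cells exposed to compound for 24 h before readout; actives reduce ATP signal below DMSO vehicle meaning cytotoxicity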
Summary of the method: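 Cells were seeded overnight, then exposed to an eight-point series up to 87.5 uM final for 24 hours. CellTiter-Glo reagent was added and luminescence read after 20 min, giving ATP-based viability versus DMSO.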

[19] = read-out: xenobiotic metabolism (CYP1A2), CYP1A2 (gene 1544); assay: CLD_CYP1A2_6hr: CellzDirect (CLD) Gene Expression Assay for xenobiotic metabolism (CYP1A2) at 6 hours (AID 2283663);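 note: potency is for induction meaning a rise in mRNA above DMSO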
Summary of the method: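 mRNA levels quantified by quantitative nuclease protection assay with chemiluminescence, 6 h after dosing human primary hepatocyte cultures (two donors) across several concentrations, vehicle 0.2% DMSO. Induction fitted upward versus DMSO; phase-contrast cytotoxicity annotated.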

Measured: AC50

Cytochrome P450 2C19 (Homo sapiens), sequence (P33261 whole entry, looked up): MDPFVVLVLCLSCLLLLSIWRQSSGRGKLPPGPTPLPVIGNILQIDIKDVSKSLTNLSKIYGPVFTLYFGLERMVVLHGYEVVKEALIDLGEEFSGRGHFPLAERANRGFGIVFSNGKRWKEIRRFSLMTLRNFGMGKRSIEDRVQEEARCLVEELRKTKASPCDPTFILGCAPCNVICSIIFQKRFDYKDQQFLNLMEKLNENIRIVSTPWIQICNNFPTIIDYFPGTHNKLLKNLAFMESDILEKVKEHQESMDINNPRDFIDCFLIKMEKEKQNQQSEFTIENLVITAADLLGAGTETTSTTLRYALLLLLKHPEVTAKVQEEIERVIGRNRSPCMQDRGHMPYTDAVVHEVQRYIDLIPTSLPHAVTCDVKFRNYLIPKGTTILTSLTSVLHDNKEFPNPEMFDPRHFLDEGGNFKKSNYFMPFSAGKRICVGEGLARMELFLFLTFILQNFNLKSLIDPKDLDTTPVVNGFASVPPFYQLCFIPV

CCCN(CCC)C(=O)SCC
inactive: [1] | [2] | [3] | [4] | [5] | [6] | [7] | [8] | [9] | [10] | [11] | [12] | [13]
active: [11] 0.165 µM

COCCO
not listed: [6] | [7] | [8] | [9] | [11] | [17] | [18] | [19]
inactive: all other assays above

COC(=O)c1ccccc1C(=O)O
not listed: [4] | [6] | [17] | [18] | [19]
inactive: all other assays above

CSC(=O)c1cccc2nnsc12
active: [17] 0.303 µM | [13] 12.7 µM
not listed: [6] | [12] | [14] | [15] | [16] | [19]
inactive: all other assays above

C#CCOC(=O)[C@@H](C)Oc1ccc(Oc2ncc(Cl)cc2F)cc1
active: [11] 0.000426 µM | [13] 0.593 µM
inactive: [3] | [5] | [6] | [7] | [9] | [10] | [12]

CC1(C)C(C=C(Cl)Cl)C1C(=O)OCc1cccc(Oc2ccccc2)c1 (stereo unspecified)
active: [11] 0.083 µM | [13] 3.31 µM
inactive: [1] | [2] | [4] | [6] | [7] | [8] | [9] | [10] | [12]

CN(C)C(=O)Nc1ccc(Cl)c(Cl)c1
active: [14] 52.8 µM | [17] 36.6 µM | [19] 3.05 µM | [11] 4.6 µM
not listed: [1] | [6] | [8] | [10] | [12] | [18]
inactive: all other assays above

CC(=O)S[C@@H]1CC2=CC(=O)CC[C@]2(C)[C@H]2CC[C@@]3(C)[C@@H](CC[C@@]34CCC(=O)O4)[C@H]12
active: [13] 38.3 µM
inactive: [1] | [2]

N[C@@H](Cc1cc(I)c(Oc2ccc(O)c(I)c2)c(I)c1)C(=O)O
inactive: [1]
active: [17] 2.92 µM | [18] 43.8 µM | [5] 7.63 µM | [13] 0.331 µM

Cc1nn(C)c(Oc2ccccc2)c1C=NOCc1ccc(C(=O)OC(C)(C)C)cc1
inactive: [1] | [4] | [5] | [7] | [10]
active: [13] 0.213 µM

COC(=O)c1cccc(C)c1S(=O)(=O)NC(=O)Nc1nc(OCC(F)(F)F)nc(N(C)C)n1
active: [11] 8.96 µM
inactive: [6] | [7] | [9] | [10] | [12] | [13]

C#C[C@]1(O)CC[C@H]2[C@@H]3CCC4=CC(=O)CC[C@@H]4[C@H]3CC[C@@]21CC
inactive: [2] | [13]

CCCCCCC(C)OC(=O)COc1nc(F)c(Cl)c(N)c1Cl (stereo unspecified)
active: [13] 46.9 µM
not listed: [1] | [4] | [6] | [7] | [17] | [18] | [19]
inactive: all other assays above

COC(=O)c1c(Cl)nn(C)c1S(=O)(=O)NC(=O)Nc1nc(OC)cc(OC)n1
active: [13] 58.9 µM
inactive: [4] | [7] | [8] | [9] | [10] | [11]

COC(=O)c1ccc(CNS(C)(=O)=O)cc1S(=O)(=O)NC(=O)Nc1nc(OC)cc(OC)n1
inactive: [3] | [6] | [7] | [8] | [9] | [10] | [11] | [12] | [13]
